Experimental data taken from PubChem BioAssay (NCATS).
Values joined by “and” are separate entries in the source; they are usually repeats but may differ in a detail not shown here. Identical values can stand only once. Inconclusive results are not listed. Active and inactive are the calls of the source. Calls follow the shape of the full dose curve.

Test: Primary qHTS to identify inhibitors of SARS-CoV-2 cell entry (AID 1645846); also: nearly all actives have a fitted effect of over 45% in size
Settings: SARS-CoV-2 pseudovirus cell entry assay, luminescence; activity change, negative = inhibition: at 57.1 µM (top of the series) unless noted
Source text: Assay Provider: Wei Zheng, Ph.D.
National Center for Advancing Translational Sciences, National Institute of Health, Rockville, MD.
SARS-CoV-2 spike protein, within the viral envelope, mediates viral attachment and infection of host cells. The SARS-CoV-2 spike protein specifically binds to the host receptor ACE2 (Angiotensin-converting enzyme 2). This interaction promotes endocytosis of the viral particle, additional events lead to viral-host cell membrane fusion and release of the viral contents, allowing viral replication.
While SARS-CoV-2 requires BSL-3 facilities for live virus work, pseudotyped partices (PP) that incorporate SARS-CoV-2 spike proteins without replication elements could facilitate studies on viral entry mechanisms in a BSL-2 setting. This PP cell entry assay could also enable screening of small molecule compound libraries in BSL-2 setting to identify inhibitors of SARS-CoV-2 cell entry.
PROTOCOL TABLE (format as described by Inglese J, Shamu CE and Guy RK. 2007)
SEQUENCE No. (e.g., 1, 2, 3, etc.); […] (e.g., Cells, Incubation, Reagent, etc.); VALUE and DESCRIPTION.
1. Cells. Seed 1500 HEK293-ACE2 cells (Expi293F with stable expression of human ACE2) in 2 uL/well media (DMEM, 10% FBS, 1x L-glutamine, 1x Pen/Strep, 1 ug/ml puromycin) in white 1536-well assay plates (Greiner #782073).
2. Incubation. Incubate at 37C with 5% CO2 overnight (~16 h).
3. Compounds. Dispense 23 nL/well compounds in DMSO via pin transfer.
4. Incubation. Incubate for 1 hr at 37C 5% CO2.
5. Reagent. Dispense 2 uL/well of SARS-CoV-2-S pseudotyped particles. [a] PPs are produced with murine leukemia virus pseudotyping. [b] SARS-CoV-2-S is Wuhan-Hu-1 sequence (BEI #NR-52420) with C-terminal 19 amino acid truncation.
6. Centrifuge. […]
7. Incubation. Incubate at for 48 hr at 37C 5% CO2
8. Centrifuge. Remove supernatant with gentle centrifugation using a Blue Washer (BlueCat Bio).
9. Reagent. Dispense 4 uL/well of Bright-Glo Luciferase detection reagent (Promega #E2620).
10. Incubation. Incubate for 5 min at room temperature.
11. Detection. Read luminescence signal (Viewlux plate reader, PerkinElmer). Data was normalized with wells containing SARS-CoV-2-S PP as 100%, and wells containing bald PP (no fusion protein) as 0%.
Potency is read from the fitted curve at half-maximal effect.

Compound	activity change, negative = inhibition	Potency	outcome
Cc1c(F)cc(C(=O)NC2CC2)cc1-c1c(F)cn2c(C(C)(C)C)nnc2c1F	3.6%		
CC1(C)OC2=C(C(=O)c3ccccc3C2=O)[C@H](NCc2ccccc2)[C@@H]1O		3.16 µM (active)	
Cc1c(O)cccc1C(=O)NC(CSc1ccccc1)C(O)CN1CC2CCCCC2CC1C(=O)NC(C)(C)C (stereo not given)		31.6 µM (active)	
CS(=O)(=O)c1ccc(-c2nnc(/C=C/c3nnc(-c4ccc(C#N)cc4)o3)n2-c2ccccc2Cl)nc1	-12.6%		
COc1ccc(-c2oc3c(CC=C(C)C)c(OC4O[C@H](CO)[C@@H](O)[C@H](O)[C@H]4O)cc(O)c3c(=O)c2OC2O[C@@H](C)[C@H](O)[C@@H](O)[C@H]2O)cc1 (stereo not given in full)	-18.5%		
CN1C(=O)[C@]23C[C@H]4C(C)(C)[C@]5(CNc6c5ccc5c6OC=CC(C)(C)O5)C[C@@]41CN2CC[C@@]3(C)O			inactive
Cc1cn(CCN2CCN(c3ccccc3-c3cc(C#N)cc(C(=O)NCCCN4CCCC4)c3)CC2)c2ccccc12		17.8 µM (active)	
NC(=S)NS(=O)(=O)c1ccc(N)cc1	-18.4%		
CCCCCCCCCCCCNCCNCCNCC(=O)O	-24.3% [at 27.1 µM]		
O=C(COCC(=O)N1CCN(C(c2ccccc2)c2ccccc2)CC1)Nc1ccc(Cl)cc1C(=O)O	-0.414%		
O=C(O)CCCCN(CCc1ccccc1OCc1ccc(CCc2ccccc2)cc1)Cc1ccc(C(=O)O)cc1			inactive
CC(CCc1ccc(O)cc1)NCC(O)c1ccc(O)cc1 (stereo not given)			inactive
c1ccc2scnc2c1	-27.1%		
CCC(=O)O[C@]1(C(=O)COC(C)=O)CC[C@H]2[C@@H]3C[C@H](C)C4=CC(=O)C=C[C@]4(C)[C@H]3[C@@H](O)C[C@@]21C	-17.7%		
CC(C)(C)CC(C)(C)c1cc(Cc2cc(C(C)(C)CC(C)(C)C)cc(-n3nc4ccccc4n3)c2O)c(O)c(-n2nc3ccccc3n2)c1	-28.1% [at 5.25 µM]		
CNC(=O)Cn1cc(-c2ccc3c(c2)C(F)CC32NC(=O)N(CC(=O)N(Cc3ccc(F)cc3)[C@@H](C)C(F)(F)F)C2=O)cn1 (stereo not given in full)	-19.9% and -7.29%		
COC(=O)[C@@]12OC[C@]34[C@H]([C@@H](O)[C@@H]1O)[C@@]1(C)CC(=O)C(O)=C(C)[C@@H]1C[C@H]3OC(=O)[C@H](OC(=O)/C=C(\C)C(C)C)[C@@H]24	-94.1%		
Cn1cc(OCC(O)CNC(C)(C)C)c2ccccc2c1=O (stereo not given)	-17.6%		
CC(=O)OCC1=C(C(=O)O)N2C(=O)[C@@H](NC(=O)[C@H](N)c3ccccc3)[C@H]2SC1	-7.18%		
CC1(N)CCN(c2cnc(-c3cccc(Cl)c3Cl)c(N)n2)CC1	-2.57% [at 27.1 µM]		

Compound	activity change, negative = inhibition	Potency	outcome
CCCCCCCC(=O)CC[C@@H]1[C@@H](C/C=C\CCCC(=O)OC(C)C)[C@@H](O)C[C@H]1O		25.1 µM (active)	
C[C@@H]1CCN(C(=O)N2CCCC2)C[C@@H]1N(C)c1ncnc2[nH]ccc12			inactive
CCNCCS(=O)(=O)NC[C@@]1(c2ccccc2)SC(NC(=O)C(C)(C)C)=NN1C(=O)C(C)(C)C	-77.9%		
C[C@H]1CC[C@@H]2[C@@H](C)[C@H]3[C@H](C[C@H]4[C@@H]5CC=C6C[C@@H](O[C@@H]7O[C@H](CO)[C@H](O)[C@H](O[C@@H]8O[C@H](CO)[C@@H](O)[C@H](O)[C@H]8O)[C@H]7O[C@@H]7O[C@@H](C)[C@H](O)[C@@H](O)[C@H]7O)CC[C@]6(C)[C@H]5CC[C@]34C)N2C1		20 µM (active)	
O=P(O)(O)OC1C(OP(=O)(O)O)C(OP(=O)(O)O)C(OP(=O)(O)O)C(OP(=O)(O)O)C1OP(=O)(O)O (stereo not given)	-23.6%		
O=C(Cc1cccs1)NC1C(=O)N2C(C(=O)[O-])=C(C[n+]3ccccc3)CSC12 (stereo not given)	-15.7%		
C[C@]12CCCN1CC1=NNC(=O)c3cc(F)cc4[nH]c2c1c34	-15.3%		
CC1(C)CC[C@]2(NC(=O)C(C)(F)F)CC[C@]3(C)[C@H](C(=O)C=C4[C@@]5(C)C=C(C#N)C(=O)C(C)(C)[C@@H]5CC[C@]43C)[C@@H]2C1		1 µM (active)	
CON(C)C(=O)N1N=C(c2cc(F)ccc2F)S[C@@]1(CCCN)c1ccccc1	-86.6%		
CCCC(=O)O[C@]1(C(=O)COC(=O)CC)[C@@H](C)C[C@H]2[C@@H]3CCC4=CC(=O)C=C[C@]4(C)[C@@]3(F)[C@@H](O)C[C@@]21C			inactive
CCN(CCCOc1ccc2c(Nc3cc(CC(=O)Nc4cccc(F)c4)[nH]n3)ncnc2c1)CCOP(=O)(O)O	-62.3%		
Cc1ccc(S(=O)(=O)O)cc1C	-10.6%		
Cc1[nH]cnc1CN1CCN(C(=O)N[C@@H](CC(C)C)C(=O)O)[C@@H](Cc2ccccc2)C1=O	3.22%		
CCCOc1cc(N)ccc1C(=O)OCCN(CC)CC	-10.9%		
CC(C)c1nc(N(C)S(C)(=O)=O)nc(-c2ccc(F)cc2)c1/C=C/[C@@H](O)C[C@@H](O)CC(=O)O			inactive [at 27.1 µM]
Cc1cccc(C)c1N(CCCc1cccnc1)C(=O)C(C)N (stereo not given)	-18.9%		
Cc1cc(=O)c(C(=O)N[C@@H](C(=O)N[C@@H]2C(=O)N3C(C(=O)O)=C(CSc4nnnn4C)CS[C@H]23)c2ccc(O)cc2)c[nH]1	-20.7%		
COc1cc(-c2cn(C)c(=O)c3cnccc23)c(OC)cc1CN(C)C	-18.5%		
CN(CCO)C1CCN(c2ccc(Nc3ncc4c5ccnc(F)c5n(C5CCCC5)c4n3)nc2)CC1	-15.6% [at 27.1 µM]		
NC(=O)/C(=C/n1cnc(-c2cc(C(F)(F)F)cc(C(F)(F)F)c2)n1)c1cncnc1		1.26 µM (active)	
